Calls of active or inactive are those of the source. The calls were made as follows: active = hit-call score of the fitted dose curve at least 0.9, where 1 is the maximum; inactive = score below 0.9.

Settings in all cases: mRNA level, 48 h; actives raise or lower the signal
Read-out in assay [1]: Cytochrome P450 (CYP2B6), CYP2B6 (gene 1555)
Kind of assay: LTEA_HepaRG_CYP2B6: Life Technologies and Expression Analysis (LTEA) Assay for Cytochrome P450 (CYP2B6) using HepaRG (AID 2283481). The essentials:
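Using 48 h treatment of HepaRG cells in serum-free induction medium, concentrations spanned half-log steps from 100 uM in 0.5% DMSO vehicle. CYP2B6 mRNA induction or loss is scored by qRT-PCR against DMSO.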

Read-out in assay [2]: Cytochrome P450 2C19 (Homo sapiens) (UniProt P33261)
Kind of assay: LTEA_HepaRG_CYP2C19: Life Technologies and Expression Analysis (LTEA) Assay for CYP2C19 using HepaRG (AID 2283482). The method in brief: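 Human HepaRG liver cells received test chemicals for 48 h (highest 100 uM, half-log dilutions in 0.5% DMSO). CYP2C19 mRNA induction or loss is read by multiplexed qRT-PCR and fitted in both directions versus vehicle.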

Read-out in assay [3]: CYP2C8 (gene 1558)
The assay can be described thus: LTEA_HepaRG_CYP2C8: Life Technologies and Expression Analysis (LTEA) Assay for CYP2C8 using HepaRG (AID 2283483). The essentials: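 CYP2C8 expression measured by TaqMan qRT-PCR and normalized to three housekeeping genes. HepaRG cultures were treated for 48 h with an eight-point half-log series topping at 100 uM, vehicle 0.5% DMSO, duplicates; fitted both directions against DMSO.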

Read-out in assay [4]: CYP2C9 (gene 1559)
Kind of assay: LTEA_HepaRG_CYP2C9: Life Technologies and Expression Analysis (LTEA) Assay for CYP2C9 using HepaRG (AID 2283484). The essentials: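 CYP2C9 transcript level, quantified by TaqMan qRT-PCR against three housekeeping genes, was fitted bidirectionally relative to 0.5% DMSO. HepaRG cultures were treated 48 h, in duplicate, at eight half-log concentrations topping at 100 uM.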

Read-out in assay [5]: CYP2E1 (gene 1571)
Kind of assay: LTEA_HepaRG_CYP2E1: Life Technologies and Expression Analysis (LTEA) Assay for CYP2E1 using HepaRG (AID 2283485). The method in brief: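 Assay uses 48 h exposure of HepaRG hepatic cells, eight concentrations to 100 uM. Expression of CYP2E1 is quantified by TaqMan qRT-PCR with ACTB, GAPDH and POLR2A normalization; curves fitted in both directions relative to vehicle.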

Read-out in assay [6]: CYP4A11 (gene 1579)
Kind of assay: LTEA_HepaRG_CYP4A11: Life Technologies and Expression Analysis (LTEA) Assay for CYP4A11 using HepaRG (AID 2283486). The method in brief:
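Readout is CYP4A11 mRNA induction or suppression (qRT-PCR, ACTB/GAPDH/POLR2A normalization) in human HepaRG cells after 48 h chemical treatment, concentrations to 100 uM in 0.5% DMSO, fitted bidirectionally against vehicle.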

Read-out in assay [7]: Cytochrome P450 3A4 (Homo sapiens) (UniProt P08684)
The assay can be described thus: LTEA_HepaRG_CYP3A4: Life Technologies and Expression Analysis (LTEA) Assay for CYP3A4 using HepaRG (AID 2283487). The essentials:
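Differentiated HepaRG cells in serum-free induction medium exposed in duplicate for 48 h to 8 half-log concentrations up to 100 uM in 0.5% DMSO. CYP3A4 mRNA measured by qRT-PCR normalized to ACTB, GAPDH and POLR2A; bidirectional fit versus DMSO.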

Read-out in assay [8]: DNA damage-inducible transcript 3 (DDIT3), DDIT3 (gene 1649)
The assay can be described thus: LTEA_HepaRG_DDIT3: Life Technologies and Expression Analysis (LTEA) Assay for DNA damage-inducible transcript 3 (DDIT3) using HepaRG (AID 2283488). The method in brief:
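Eight-point concentration-response (100 uM highest, half-log dilutions) in HepaRG, 48 h, duplicate wells. Endpoint: qRT-PCR mRNA, normalized (ACTB, GAPDH, POLR2A), bidirectional fitting with DMSO as baseline.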

Read-out in assay [9]: Pro-epidermal growth factor (Homo sapiens) (UniProt P01133)
The assay can be described thus: LTEA_HepaRG_EGF: Life Technologies and Expression Analysis (LTEA) Assay for Epidermal growth factor (EGF) using HepaRG (AID 2283489). The method in brief:
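EGF expression changes in human HepaRG cells are scored by bidirectional fitting relative to 0.5% DMSO controls. Chemicals are tested at eight half-log concentrations up to 100 uM for 48 h in serum-free induction medium.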

Read-out in assay [10]: Early growth response protein 1 (EGR1) transcription factor, EGR1 (gene 1958)
The assay can be described thus: LTEA_HepaRG_EGR1: Life Technologies and Expression Analysis (LTEA) Assay for Early growth response protein 1 (EGR1) transcription factor using HepaRG (AID 2283490). The method in brief:
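EGR1 transcript levels quantified by qRT-PCR (Fluidigm arrays) against three housekeeping genes after 48 h chemical exposure of HepaRG cells. Eight-point half-log series topping at 100 uM, 0.5% DMSO vehicle, analyzed for gain or loss.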

Read-out in assay [11]: Cytochrome P450 3A7 (Homo sapiens) (UniProt P24462)
The assay can be described thus: LTEA_HepaRG_CYP3A7: Life Technologies and Expression Analysis (LTEA) Assay for CYP3A7 using HepaRG (AID 2283492). The essentials: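 Cells were thawed, plated, cultured 48 h, then treated for a further 48 h with chemicals (eight-point half-log series from 100 uM, 0.5% DMSO). RNA was isolated and CYP3A7 expression quantified by qRT-PCR normalised to ACTB, GAPDH and POLR2A.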

Read-out in assay [12]: CYP3A5 (gene 1577)
Kind of assay: LTEA_HepaRG_CYP3A5: Life Technologies and Expression Analysis (LTEA) Assay for CYP3A5 using HepaRG (AID 2283493). The essentials:
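Readout was CYP3A5 mRNA by qRT-PCR. HepaRG cultures were exposed for 48 h in serum-free induction medium to chemicals at up to 100 uM, and responses were fitted in both directions relative to DMSO vehicle.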

Read-out in assay [13]: Fatty Acid-Binding Protein 1 (FABP1), FABP1 (gene 2168)
Kind of assay: LTEA_HepaRG_FABP1: Life Technologies and Expression Analysis (LTEA) Assay for Fatty Acid-Binding Protein 1 (FABP1) using HepaRG (AID 2283494). The essentials: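 FABP1 expression by TaqMan qRT-PCR, normalised to three housekeeping genes, in HepaRG cells after 48 h chemical treatment. Eight-point half-log series topping at 100 uM in 0.5% DMSO, duplicates; gain or loss fitted relative to vehicle.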

Read-out in assay [14]: Cytochrome P450 4A22 (Homo sapiens) (UniProt Q5TCH4)
The assay can be described thus: LTEA_HepaRG_CYP4A22: Life Technologies and Expression Analysis (LTEA) Assay for Cytochrome P450 4A22 (CYP4A22) using HepaRG (AID 2283495). The essentials:
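Cryopreserved HepaRG cells, plated and cultured 48 h, then switched to serum-free induction medium and treated 48 h (duplicates, up to 100 uM, half-log steps, 0.5% DMSO). Expression change of CYP4A22 was fitted bidirectionally against vehicle.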

Read-out in assay [15]: Cytochrome P450 7A1 (Homo sapiens) (UniProt P22680)
The assay can be described thus: LTEA_HepaRG_CYP7A1: Life Technologies and Expression Analysis (LTEA) Assay for Cytochrome P450 7A1 (CYP7A1) using HepaRG (AID 2283496). The essentials: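 Using 0.5% DMSO as vehicle and baseline, chemicals were tested in duplicate over an 8-point range from 100 uM on HepaRG cells for 48 h; qRT-PCR signals were normalised to ACTB, GAPDH and POLR2A.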

Read-out in assay [16]: Glutathione S-Transferase (GSTA2), GSTA2 (gene 2939)
The assay can be described thus: LTEA_HepaRG_GSTA2: Life Technologies and Expression Analysis (LTEA) Assay for Glutathione S-Transferase (GSTA2) using HepaRG (AID 2283497). The essentials:
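GSTA2 transcript levels came from Fluidigm TaqMan qRT-PCR normalized to three housekeeping genes, fitted in both directions against DMSO. HepaRG cultures received chemicals for 48 h in serum-free induction medium (0.5% DMSO), 8 half-log concentrations up to 100 uM, duplicate.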

Read-out in assay [17]: Glutamate-cysteine ligase catalytic (GCLC), GCLC (gene 2729)
The assay can be described thus: LTEA_HepaRG_GCLC: Life Technologies and Expression Analysis (LTEA) Assay for Glutamate-cysteine ligase catalytic (GCLC) using HepaRG (AID 2283498). The essentials:
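Expression by TaqMan qRT-PCR, normalized to three housekeeping genes (ACTB, GAPDH, POLR2A), with up- or down-regulation fitted against DMSO. HepaRG cells dosed in duplicate for 48 h with 8 half-log concentrations up to 100 uM, vehicle 0.5% DMSO.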

Read-out in assay [18]: growth arrest and DNA damage 45 (GADD45G), GADD45G (gene 10912)
The assay can be described thus: LTEA_HepaRG_GADD45G: Life Technologies and Expression Analysis (LTEA) Assay for growth arrest and DNA damage 45 (GADD45G) using HepaRG (AID 2283499). The essentials: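 Human hepatic HepaRG line treated 48 h with chemicals (eight concentrations, half-log steps from 100 uM); transcript induction or repression of GADD45G scored by qRT-PCR versus DMSO vehicle.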

Read-out in assay [19]: Ezrin (EZR), EZR (gene 7430)
The assay can be described thus: LTEA_HepaRG_EZR: Life Technologies and Expression Analysis (LTEA) Assay for Ezrin (EZR) using HepaRG (AID 2283491). The method in brief:
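Differentiated human HepaRG cells, 48 h after plating, were exposed in serum-free induction medium for 48 hours to eight half-log concentrations up to 100 uM in 0.5% DMSO. EZR mRNA was measured by TaqMan qRT-PCR, normalized to ACTB, GAPDH and POLR2A, and fitted bidirectionally against DMSO.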

Read-out in assay [20]: Glutamate-cysteine ligase regulatory (GCLM), GCLM (gene 2730)
The assay can be described thus: LTEA_HepaRG_GCLM: Life Technologies and Expression Analysis (LTEA) Assay for Glutamate-cysteine ligase regulatory (GCLM) using HepaRG (AID 2283500). The method in brief:
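In this multiplexed HepaRG gene-expression assay, GCLM mRNA change after 48 h treatment (8 concentrations, max 100 uM) was scored against DMSO by bidirectional curve fitting.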

Sequence of Cytochrome P450 2C19 (Homo sapiens) (P33261 whole entry, looked up): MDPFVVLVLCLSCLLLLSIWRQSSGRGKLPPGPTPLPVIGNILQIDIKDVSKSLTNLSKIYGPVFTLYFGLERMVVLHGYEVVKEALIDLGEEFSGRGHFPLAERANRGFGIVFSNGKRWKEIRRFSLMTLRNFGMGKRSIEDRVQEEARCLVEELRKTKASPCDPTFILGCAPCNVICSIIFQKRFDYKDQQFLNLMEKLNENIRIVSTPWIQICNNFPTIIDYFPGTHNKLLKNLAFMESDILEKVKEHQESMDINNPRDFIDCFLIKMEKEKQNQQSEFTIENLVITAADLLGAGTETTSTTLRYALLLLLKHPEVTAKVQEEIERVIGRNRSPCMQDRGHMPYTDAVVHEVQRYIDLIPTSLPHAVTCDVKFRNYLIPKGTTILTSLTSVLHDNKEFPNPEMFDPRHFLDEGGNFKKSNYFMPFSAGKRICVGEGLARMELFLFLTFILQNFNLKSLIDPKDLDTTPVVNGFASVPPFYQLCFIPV
Sequence of Cytochrome P450 3A4 (Homo sapiens) (P08684 whole entry, looked up): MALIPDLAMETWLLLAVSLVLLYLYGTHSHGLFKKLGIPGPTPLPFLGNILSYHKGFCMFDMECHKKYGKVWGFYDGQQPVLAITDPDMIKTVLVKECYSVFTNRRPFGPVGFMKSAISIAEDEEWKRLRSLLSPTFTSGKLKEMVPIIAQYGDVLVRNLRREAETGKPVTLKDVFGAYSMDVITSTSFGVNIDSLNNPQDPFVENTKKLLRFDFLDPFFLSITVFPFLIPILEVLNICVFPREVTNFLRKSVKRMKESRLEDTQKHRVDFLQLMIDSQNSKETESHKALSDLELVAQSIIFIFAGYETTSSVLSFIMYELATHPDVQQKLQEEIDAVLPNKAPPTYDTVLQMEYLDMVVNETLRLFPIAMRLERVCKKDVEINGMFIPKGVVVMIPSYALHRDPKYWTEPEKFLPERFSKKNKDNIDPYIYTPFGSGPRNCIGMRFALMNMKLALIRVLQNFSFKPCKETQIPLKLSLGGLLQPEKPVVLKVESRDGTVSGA
Sequence of Cytochrome P450 3A7 (Homo sapiens) (P24462 whole entry, looked up): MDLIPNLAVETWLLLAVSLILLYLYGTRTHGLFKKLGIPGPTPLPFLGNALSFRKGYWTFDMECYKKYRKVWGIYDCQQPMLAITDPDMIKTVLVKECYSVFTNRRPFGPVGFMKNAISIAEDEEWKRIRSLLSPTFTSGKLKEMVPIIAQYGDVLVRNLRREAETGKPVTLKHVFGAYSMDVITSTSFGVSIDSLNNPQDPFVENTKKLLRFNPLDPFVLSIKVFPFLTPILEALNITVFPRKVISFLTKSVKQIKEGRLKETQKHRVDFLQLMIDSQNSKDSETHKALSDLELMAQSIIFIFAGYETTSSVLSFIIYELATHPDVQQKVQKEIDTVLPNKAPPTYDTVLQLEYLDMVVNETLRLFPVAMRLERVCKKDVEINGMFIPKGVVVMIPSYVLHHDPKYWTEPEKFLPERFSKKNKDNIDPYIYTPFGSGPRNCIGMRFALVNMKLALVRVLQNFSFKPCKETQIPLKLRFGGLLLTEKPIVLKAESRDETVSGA

Usually AC50 stands for the midpoint of the concentration-response curve, whichever way the signal moves. Consider `O=C(N[C@H](c1ccccc1)[C@@H]1CN2CCC1CC2)c1c(Cl)ccc(C(F)(F)F)c1Cl`, for which the AC50 in [1] was 42 µM (active); in assay [2], 75.2 µM (active); in assay [4], 69.5 µM (active); in [5] it was 44.5 µM (active); in assay [6] it was 35.4 µM (active); in [7] it was 81.2 µM (active). The AC50 in assay [8] was 36.3 µM (active); in assay [9], 73.1 µM (active); in assay [10], 87.5 µM (active); in assay [11] it was 76.2 µM (active); in assay [13], 85.1 µM (active); in assay [14], 14.6 µM (active). Besides, the AC50 in assay [15] was 80.1 µM (active); in assay [16], 73.7 µM (active); in [18], 21.4 µM (active). The call in [3], in [12] and in assay [17] was inactive.

Turning to `OCCCBr`, the AC50 in [1] was 40.8 µM (active). For the same molecule, the molecule was classed as inactive in assay [2], in assay [3], in [4], in [5], in assay [6] and in assay [7]. The molecule was called inactive in [8], in [9], in [10], in assay [11], in assay [12] and in assay [13]. Besides, the outcome in [14], in assay [15], in [16], in assay [17] and in [18] was inactive.

`c1ccc2c(c1)oc1ccccc12`: the AC50 in assay [1] is 0.0679 µM (active). For the same molecule, the result in assay [2], in assay [3], in assay [4], in assay [5], in assay [6] and in [7] was inactive. The call in assay [8], in [9], in assay [10], in assay [11], in [12] and in [13] was inactive. Besides, the result in assay [14], in [15], in [16], in assay [17] and in [18] was inactive.

As for `CC(C)(OOC(C)(C)c1ccccc1)c1ccccc1`, the AC50 in assay [1] was 7.24 µM (active); in assay [2], 30 µM (active); in assay [3], 25.4 µM (active); in [5], 35.1 µM (active); in assay [7], 23.9 µM (active); in assay [11], 40.4 µM (active). In addition, the molecule was classed as inactive in assay [4], in [6], in assay [8], in [9], in [10] and in assay [19]. For the same molecule, the molecule was classed as inactive in [13], in assay [14], in assay [15], in assay [16], in assay [17] and in [18]. Besides, in assay [20], the molecule was classed as inactive.

Values taken from PubChem BioAssay (EPA / NIEHS).
